From ChEMBL document CHEMBL3988442, “University of Dundee, Small-Polar-MMV Screening Library” (2021)
Among all 69,000 compounds or so, about 950 (1.4%) showed an effect of 50% or more. This excerpt belongs to a sample that is enriched for strong results.

What follows are compounds tested on Mycobacterium tuberculosis (assay: Cornell M. t heat shock assay; also: in the data most compounds retested in dose-response had high values).
Assay type: functional, organism-based
Design: dose or concentration left out as unconfirmed
With `O=C(O)C(F)(F)F.O=C(O)C(F)(F)F.O=C(c1cccc(F)c1)N1CCN2C[C@H](OCc3cccnc3)C[C@H]2C1` the “Percent Effect” value was -1.159%.
For `Cn1ncc2ccc(C3CCCN(Cc4cccs4)C3)nc21` (stereo not given), the “Percent Effect” value was 13.99%.
For `Cc1ccc(CN2CCC3(C2)C(=O)N(CC(N)=O)c2ccccc23)s1` (stereo not given), the “Percent Effect” value was -35.1%.
`COCCC(=O)Nc1ccnn1-c1ccccc1` was tested, and the “Percent Effect” value was -7.442%.
With `Cc1nnc2n1CCN(Cc1csc(-c3cnn(C)c3)n1)C2` the “Percent Effect” value was -22%.
For `Cc1nc(C)n(CC2CCCN2CC(=O)Nc2cc(C(C)C)no2)n1` (stereo not given), the “Percent Effect” value was -40.94%.
`CC(=O)N1CCC(=O)N(C2CCCC2)Cc2ccccc21` was tested, and the “Percent Effect” value was 18.8%.
In the case of `NC(=O)C1CCN(C(=O)Cc2cnc(-c3c(Cl)cccc3Cl)s2)CC1`, the “Percent Effect” value is reported as 65.47%.
For `O=C(O)C(F)(F)F.c1cncc(N2CC[C@@H]3CN(CC4CC4)C[C@@H]3C2)c1`, the “Percent Effect” value was -51.37%.
`O=C(O)C(F)(F)F.O=C(c1cnccn1)N1CCC2(CC1)CCN(Cc1ccccn1)C2=O` was tested, and the “Percent Effect” value was -24.58%.
For `CC(c1cccc(F)c1)N1CCN(Cc2nccn2C)CC1` (stereo not given), the “Percent Effect” value was -12.42%.
In the case of `Fc1ccc(CN2C[C@@H]3OCCN(CC4CCCO4)[C@@H]3C2)cc1.O=C(O)C(F)(F)F.O=C(O)C(F)(F)F` (stereo not given in full), the “Percent Effect” value is reported as -48.55%.
In the case of `O=C(N[C@H]1COC[C@@H]1N1CCCC1)c1c[nH]nc1C1CCCCC1`, the “Percent Effect” value is reported as 69.58%.
For `Cc1cc(C(=O)N2CCN(c3nc4c(C(C)C)cccc4s3)CC2)on1`, the “Percent Effect” value was -0.7761%.
In the case of `COCCn1cc(C(=O)N2CCCC2c2cc(C)on2)c2ccccc21` (stereo not given), the “Percent Effect” value is reported as -20.39%.
In the case of `CCN1CCOCC2(CCCN(C(=O)c3ccncc3F)C2)C1.O=C(O)C(F)(F)F` (stereo not given), the “Percent Effect” value is reported as -0.7478%.
`Cc1nc(CN2CCCCC2Cn2cccn2)nc2ccccc12` (stereo not given) was tested, and the “Percent Effect” value was 49.4%.
In the case of `Cc1cc(C)nc(N2CC=C[C@@H]2C(=O)NCc2ccc3c(c2)OCO3)n1.Cl`, the “Percent Effect” value is reported as 15.24%.
With `Cc1cnn(CCNCc2csc(-c3ccco3)n2)c1` the “Percent Effect” value was 52.61%.
`O=C(O)C(F)(F)F.c1cnc(NCc2nnn3c2CN(Cc2ccsc2)CCC3)nc1` was tested, and the “Percent Effect” value was -34.33%.
In the case of `CCc1onc(C)c1C(=O)N1CCN(c2ncc3c(n2)CCOC3)CC1.Cl`, the “Percent Effect” value is reported as -10.25%.
`CNc1ncc2c(n1)CN(Cc1ccc(Cl)cc1)C2=O` was tested, and the “Percent Effect” value was -7.307%.
In the case of `COc1cccc(CNCc2ccc(F)cc2Cl)c1O`, the “Percent Effect” value is reported as 10.28%.
`CC(C)c1nc(N2CCC(N3CCSCC3)CC2)c2cnn(C)c2n1` was tested, and the “Percent Effect” value was -6.323%.
`Cc1ccc(CN2CCC3(CC2)CCN(C(=O)c2cccnc2)C3)o1.O=C(O)C(F)(F)F` was tested, and the “Percent Effect” value was 41.04%.
For `Cn1cc(CNC2CCc3c(ccc(=O)n3Cc3cccnc3)C2)cn1.O=C(O)C(F)(F)F.O=C(O)C(F)(F)F` (stereo not given), the “Percent Effect” value was 12.8%.
`Cc1cc(C)n(CC2CCCN2CCCS(C)(=O)=O)n1` (stereo not given) was tested, and the “Percent Effect” value was 7.273%.
`O=C(NC1CC1)[C@H]1C[C@@H]2CCN(CCc3ccccc3)C[C@H]2O1.O=C(O)C(F)(F)F` was tested, and the “Percent Effect” value was -1.701%.
In the case of `COc1coc(C(=O)Nc2nc(-c3ccccn3)cs2)cc1=O`, the “Percent Effect” value is reported as 1.222%.
`Cc1cc(NC2CCN(Cc3ccccn3)CC2)n2nc(C)c(C)c2n1` was tested, and the “Percent Effect” value was 3.704%.
With `Cc1cc(NCCSc2nccn2C)n2ncnc2n1` the “Percent Effect” value was -35.12%.
For `CCn1nc(C)c2nc(C)nc(NC3CCCC3)c21`, the “Percent Effect” value was 69.93%.
For `O=C(O)C(F)(F)F.O=C(O)C(F)(F)F.c1cnc(N2CCC3(CCN(Cc4ccncc4)CC3)CC2)nc1`, the “Percent Effect” value was 6.802%.
In the case of `COc1ccc(Cl)cc1CS(=O)(=O)Cc1noc(C)n1`, the “Percent Effect” value is reported as -24.6%.
`O=C(O)C(F)(F)F.c1cnc(N2CCO[C@@H]3CN(Cc4ccoc4)C[C@@H]3C2)nc1` was tested, and the “Percent Effect” value was -2.175%.
With `CCN1c2ccc(-c3cncn3CCCn3ccnc3C)cc2CC1C.Cl` (stereo not given) the “Percent Effect” value was 100.1%.
In the case of `COc1ccc(-c2cnc(N)nc2C2CCCNC2)cc1.Cl` (stereo not given), the “Percent Effect” value is reported as 9.716%.
`Cl.c1ccc(CNc2cc(C3CCCNC3)ccn2)nc1` (stereo not given) was tested, and the “Percent Effect” value was 18.31%.
In the case of `Cc1ccc(CNC(c2ccc(F)cc2)c2nccn2C)o1` (stereo not given), the “Percent Effect” value is reported as 74.11%.
For `CCc1ccc(CN2CCN(c3ncc(Cl)cn3)CC2)nc1`, the “Percent Effect” value was 68.7%.
In the case of `Cc1ccccc1-n1cc(-c2ccnc(N3CCCC(CN)C3)n2)cn1` (stereo not given), the “Percent Effect” value is reported as 6.089%.
With `Cc1nnc(N2CCCC3(CN(Cc4nccs4)CCO3)C2)o1.O=C(O)C(F)(F)F.O=C(O)C(F)(F)F` (stereo not given) the “Percent Effect” value was -34.51%.
In the case of `Cc1ccccc1CN1CCCC1c1cccc(Nc2nccs2)n1` (stereo not given), the “Percent Effect” value is reported as 106.1%.
With `Cc1ccc(C)c(NC(=O)C(C)N2CCCN(c3nccs3)CC2)c1` (stereo not given) the “Percent Effect” value was 26%.
`CCC(C)NC(=O)Cn1c(Nc2cc(C)cc(C)c2)nc(C)cc1=O` (stereo not given) was tested, and the “Percent Effect” value was 104.5%.
For `CN(C)C(=O)COC1COC2(CCN(CC3CCOCC3)CC2)C1.O=C(O)C(F)(F)F` (stereo not given), the “Percent Effect” value was -2.67%.
In the case of `CNC(=O)[C@H]1C[C@@H]2CN(C(=O)Nc3ccccc3)C[C@H]1O2`, the “Percent Effect” value is reported as -29.03%.
`Cc1ccccc1C1CCN(CCn2cc(-c3cccc(O)c3)nn2)C1` (stereo not given) was tested, and the “Percent Effect” value was 72.96%.
With `COc1cc(N2C[C@@H]3COC[C@]3(COc3ncccc3F)C2)ncn1.O=C(O)C(F)(F)F.O=C(O)C(F)(F)F` the “Percent Effect” value was -28.64%.
In the case of `COc1ccc(CNC(C)c2cccc(Br)c2)c(OC)c1OC.Cl` (stereo not given), the “Percent Effect” value is reported as -10.84%.
For `CC(=O)N1CCN(C(=O)c2ccc(-c3cccc(C)c3)[nH]c2=O)CC1`, the “Percent Effect” value was 14.72%.
`CCc1nc(CN2CCCN(C(=O)c3cn[nH]c3CC)CC2)cs1` was tested, and the “Percent Effect” value was 52.06%.
In the case of `O=C(CCc1nnc(-c2ccccc2)o1)N1CCCC1c1ccc[nH]1` (stereo not given), the “Percent Effect” value is reported as -1.66%.
`Clc1cccc(CNC2CCN(CCc3ccncc3)CC2)c1` was tested, and the “Percent Effect” value was -16.56%.
In the case of `c1cnc(N2C[C@@H]3CC[C@H](C2)N(Cc2ccsc2)C3)nc1`, the “Percent Effect” value is reported as 15.45%.
With `CC(C)c1noc(CS(=O)(=O)CC(=O)NCc2ccccc2)n1` the “Percent Effect” value was 49.68%.
With `COc1ccccc1N1CCN(Cc2ncc(C)c(OC)c2C)CC1=O` the “Percent Effect” value was 18.05%.
For `COc1ccc(Cn2c(C3CCNCC3)cc3cccnc32)cc1.Cl`, the “Percent Effect” value was 2.964%.
For `Cc1ccc2c(c1)CN(C(=O)c1ccncc1)C(CN(C)C)CO2.Cl` (stereo not given), the “Percent Effect” value was -12.12%.
`Fc1ccc(CNCCn2cccn2)cc1F` was tested, and the “Percent Effect” value was -1.295%.
